Screens deposited in PubChem BioAssay by The Scripps Research Institute Molecular Screening Center.
A selection: hits, their analogues and other compounds. The true share with any hit is near 3.4%.
pPAFAH inh: pPAFAH enzyme inhibitors, primary screen, biochemical, fluorescence polarization, human | recombinant pPAFAH, FP-rhodamine probe fluorescence polarization | actives 1.5% (n = 330,000) | inhibition, % at 3.39 µM | AID 463082, 2010;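 active = inhibition above the mean inhibition across the screen plus 3 SD, cut at about 25% in these data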;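 also: inhibitors block binding of the rhodamine activity-based probe so polarization drops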
PP1 inh: PP1-alpha phosphatase inhibitors, primary screen, counter-screen for PP5 inhibitor project, biochemical, fluorescence, OMFP substrate, single point; Serine/threonine-protein phosphatase PP1-alpha catalytic subunit (Homo sapiens), P62136; purified PP1alpha; inhibition, % at 6.7 µM; actives 0.9% (n = 320,000);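 active = inhibition above the mean inhibition of all tested compounds plus 3 SD, computed separately for each screening campaign, cut at about 15% in these data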
PAFAH1B3 FP inh: PAFAH1B3 enzyme inhibitors, primary screen, biochemical, fluorescence polarization, human | Platelet-activating factor acetylhydrolase IB subunit alpha1 (Homo sapiens), Q15102 | recombinant PAFAH1B3, FP-rhodamine probe | actives 0.28% (n = 340,000) | inhibition, % at 3.39 µM;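 active = inhibition above the screen-wide average of all tested compounds plus 3 SD, cut at about 25% in these data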
Target sequence (Q15102 whole entry, looked up): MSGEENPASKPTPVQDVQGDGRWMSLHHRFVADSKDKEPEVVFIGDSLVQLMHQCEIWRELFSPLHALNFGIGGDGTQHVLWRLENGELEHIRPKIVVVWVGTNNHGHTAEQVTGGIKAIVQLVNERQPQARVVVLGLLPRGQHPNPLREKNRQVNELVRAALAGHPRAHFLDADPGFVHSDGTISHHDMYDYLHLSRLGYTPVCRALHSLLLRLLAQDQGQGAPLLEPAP
PP5 primary: PP5 phosphatase inhibitors, primary screen, biochemical, fluorescence | purified PP5c, OMFP substrate fluorescence | inhibition, % at 6.7 µM | AID 1987, 2009 | actives 0.18% (n = 320,000) | Serine/threonine-protein phosphatase 5 (Homo sapiens), P53041;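 active = inhibition above the campaign's mean inhibition across all tested compounds plus 3 SD, cut at about 9.5% in these data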
PAFAH2 FP inh: PAFAH2 enzyme inhibitors, primary screen, biochemical, fluorescence polarization, human; recombinant PAFAH2, FP-rhodamine activity probe; inhibition, % at 3.39 µM; actives 0.99% (n = 340,000); AID 492956, 2010;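 active = inhibition above the mean over all tested compounds plus 3 SD, cut at about 30% in these data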;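 also: inhibitors block probe labeling of enzyme so polarization drops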
PAFAH1B2 inh: PAFAH1B2 enzyme inhibitors, primary screen, biochemical, fluorescence polarization, human; Platelet-activating factor acetylhydrolase IB subunit alpha2 (Homo sapiens), P68402; recombinant PAFAH1B2, FP-rhodamine activity probe; inhibition, % at 3.39 µM; actives 1.2% (n = 340,000); AID 492953, 2010;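 active = inhibition above the mean of all tested compounds plus 3 SD, cut at about 24% in these data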
Target sequence (P68402 whole entry, looked up): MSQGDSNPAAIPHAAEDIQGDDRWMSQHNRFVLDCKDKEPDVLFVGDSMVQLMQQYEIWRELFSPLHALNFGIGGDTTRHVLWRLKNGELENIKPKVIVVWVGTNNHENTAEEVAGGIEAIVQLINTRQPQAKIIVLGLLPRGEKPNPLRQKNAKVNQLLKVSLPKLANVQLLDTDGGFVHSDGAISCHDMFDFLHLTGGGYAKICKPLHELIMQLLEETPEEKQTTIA
PAFAH2 FP conf: PAFAH2 enzyme inhibitors, confirmation, biochemical, fluorescence polarization, human. AID 493030, 2011. shares compounds with PAFAH2 FP inh. inhibition, % at 3.39 µM. recombinant PAFAH2, FP-rhodamine activity probe. actives 65% (n = 2,300);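 active = mean inhibition over three repeats above a set limit taken from the earlier primary screen, cut at about 30% in these data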;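 also: inhibitor blocks binding of rhodamine activity probe so polarization falls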
Hits are given with their value; – = inactive; · = not tested or not shown.

SMILES	pPAFAH inh	PP1 inh	PAFAH1B3 FP inh	PP5 primary	PAFAH2 FP inh	PAFAH1B2 inh	PAFAH2 FP conf
CC(=O)OCCCN1C(=O)c2cccc3cc(Br)cc(c23)C1=O	–	–	·	–	·	·	·
O=C(COC(=O)c1ccco1)NC1CCCc2ccccc21 (stereo not drawn)	–	·	–	·	39.3	–	–
CN(C(=O)c1ccccc1C(=O)OCC(=O)Nc1ccccc1)c1ccccc1	–	–	–	–	78.1	–	77.1
O=C(COC(=O)c1ccc(F)cc1F)Nc1ccc(Cl)cn1	–	–	–	–	38.6	–	31.1
O=C(COC(=O)c1ccccc1C(=O)c1ccc(Cl)c([N+](=O)[O-])c1)NC1CCCCCC1	–	–	–	–	61.9	–	46.8
O=C(COC(=O)c1ccc(O)cc1)Nc1ncc(Cl)cc1Cl	–	–	–	–	38	–	–
COc1ccc(C(=O)OCC(=O)NC23CC4CC(CC(C4)C2)C3)c(OC)c1OC	–	–	–	–	86	–	86
CC(C)COC(=O)c1cccc2c1-c1ccccc1/C2=N\O	–	–	–	–	–	–	·
Cc1nc2cc(N3CCCCC3)c(NC(=O)c3ccncc3)cc2c(=O)n1Cc1ccc(Cl)cc1	–	–	·	–	·	·	·
CC(C)(C)OC(=O)C[C@H]1C/C=C\C[C@@H](CC(=O)N[C@H](CO)Cc2ccccc2)C(=O)NC[C@H](c2ccccc2)OC1=O	–	·	–	·	52	–	–
COc1cc(/C=C2\SC(=Nc3ccccc3OC)NC2=O)ccc1O	–	–	–	–	–	–	·
O=C(Nc1ccccc1-c1nc2ccccc2[nH]1)c1ccc(S(=O)(=O)N2CCCCC2)cc1	·	·	–	·	–	–	·
COc1ccc(CCNC(=O)CSc2cn(Cc3cccc(C)c3)c3ccccc23)cc1OC	–	–	–	–	–	–	·
C#CCOCCOCCOCCNc1nc(N2CCN(C(=O)C(Cc3cc4ccccc4[nH]3)n3cc(C(N)Cc4ccc(O)cc4)nn3)CC2)nc(N2CCN(C(=O)C(CCC(=O)O)n3cc(C(N)C(C)CC)nn3)CC2)n1 (stereo not drawn)	–	–	–	–	–	–	·
CCSc1nc2ccccc2n1Cc1nc(N)nc(N(C)C)n1	–	–	–	–	–	–	·
Cc1ccsc1C(=O)OCC(=O)NCCCc1ccccc1	–	–	–	–	29.8	–	–
CCc1nnc(NC(=O)c2sc3nc4c(cc3c2N)CCCCC4)s1	–	–	–	–	–	–	·
O=C(COC(=O)C1CC1)Nc1ccc(Cl)cn1	–	–	–	–	31	–	–
O=C(OCn1nnc2ccccc2c1=O)c1ccc(O)cc1	–	–	–	–	33.3	–	–
Cc1ccc(C(=O)COC(=O)c2ccc(Cl)c(N)c2)s1	–	–	–	–	32	–	–
CN1CCN(C(=O)CCCN2C(=O)/C(=C/c3ccccc3)SC2=S)CC1	–	–	–	–	–	–	·
NC(=O)Nc1ccc(C(=O)OCC(=O)Nc2ccc(Cl)cn2)cc1	–	–	–	–	82.4	–	71.8
COc1ccc(NC(=O)C(C)Sc2ccccc2)cc1 (stereo not drawn)	–	–	–	–	–	–	·
O=C(O)c1ccc(CNC(=O)c2ccccc2NC(=O)c2ccc([N+](=O)[O-])cc2)cc1	–	–	–	–	37.8	–	29.8
NS(=O)(=O)c1cccc(NC(=O)COC(=O)CC2CC3CCC2C3)c1 (stereo not drawn)	–	–	–	–	35	–	–
COc1ccc(CCNC(=O)C2CCN(S(=O)(=O)c3ccc(Cl)cc3)CC2)cc1OC	–	–	–	–	–	–	·
COc1ccc(C(=O)OCC(=O)c2ccc(F)cc2)cc1OC	–	·	–	·	60	–	57
